The record followed here is publication PMC7862700, “An all-to-all approach to the identification of sequence-specific readers for epigenetic DNA modifications on cytosine”.

Common to all, as to test: DAPPL (digital affinity profiling via proximity ligation, sequencing); 10 mM Tris-HCl pH 7.5, 50 mM NaCl, 1 mM DTT, 4% glycerol, room temperature, 30 min; GST-TFs on glutathione beads, 16-mer random dsDNA library, 0.1% formaldehyde crosslink after washing; high values mean tight binding
One assay addresses T1, FEV (Homo sapiens, UniProt Q99581 1-238).
T1 sequence: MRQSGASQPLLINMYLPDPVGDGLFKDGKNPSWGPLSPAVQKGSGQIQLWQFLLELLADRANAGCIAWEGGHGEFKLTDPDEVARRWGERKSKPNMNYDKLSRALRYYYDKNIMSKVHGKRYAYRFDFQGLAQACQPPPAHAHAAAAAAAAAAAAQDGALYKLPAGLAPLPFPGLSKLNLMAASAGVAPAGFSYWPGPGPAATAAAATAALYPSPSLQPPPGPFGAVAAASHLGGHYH
The note with it: protein: recombinant; tags: N-terminal GST; dsDNA, one strand shown. An outline of the steps: (§1)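 Binding signal is defined as a hexamer's read frequency for one factor over its frequency for the tag-only sample. To obtain reads, GST-fused human transcription factors were expressed in yeast, captured on glutathione beads, barcoded with DNA and pooled with that sample. Pools met 200 nmole of a 16-mer random double-stranded DNA library in Tris/NaCl/DTT/glycerol buffer for 30 min at room temperature before washing, 0.1% formaldehyde crosslinking, proximity ligation (BsaI/T4 ligase, 1 h, 37 °C), PCR and Illumina NextSeq500 sequencing.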

A further assay deals with ETV5 (Homo sapiens, UniProt P41161 1-510). The note with it: protein: recombinant; tags: N-terminal GST; dsDNA, one strand shown. An outline of the steps:
as §1

In the next assay the target is HSF1 (Homo sapiens, UniProt Q00613 1-529). The note with it: protein: recombinant; tags: N-terminal GST; chain copies: 3; dsDNA, one strand shown. An outline of the steps:
as §1

The next assay has as its target T2, SPIC (Homo sapiens, UniProt Q8N5J4 1-248).
T2 sequence: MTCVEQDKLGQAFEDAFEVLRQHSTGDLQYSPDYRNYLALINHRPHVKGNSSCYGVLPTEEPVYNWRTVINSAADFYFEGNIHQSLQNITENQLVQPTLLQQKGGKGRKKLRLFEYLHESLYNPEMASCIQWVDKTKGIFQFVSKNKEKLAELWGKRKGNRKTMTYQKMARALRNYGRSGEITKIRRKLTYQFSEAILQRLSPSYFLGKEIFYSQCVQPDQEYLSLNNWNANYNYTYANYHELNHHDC
The note with it: protein: recombinant; tags: N-terminal GST; dsDNA, one strand shown. An outline of the steps:
as §1

For another assay, the target named is ELF4 (Homo sapiens, UniProt Q99607 1-663). The note with it: protein: recombinant; tags: N-terminal GST; dsDNA, one strand shown. An outline of the steps: as §1
The next assay addresses T3, ELK4 (Homo sapiens, UniProt P28324-2 1-405).
T3 sequence: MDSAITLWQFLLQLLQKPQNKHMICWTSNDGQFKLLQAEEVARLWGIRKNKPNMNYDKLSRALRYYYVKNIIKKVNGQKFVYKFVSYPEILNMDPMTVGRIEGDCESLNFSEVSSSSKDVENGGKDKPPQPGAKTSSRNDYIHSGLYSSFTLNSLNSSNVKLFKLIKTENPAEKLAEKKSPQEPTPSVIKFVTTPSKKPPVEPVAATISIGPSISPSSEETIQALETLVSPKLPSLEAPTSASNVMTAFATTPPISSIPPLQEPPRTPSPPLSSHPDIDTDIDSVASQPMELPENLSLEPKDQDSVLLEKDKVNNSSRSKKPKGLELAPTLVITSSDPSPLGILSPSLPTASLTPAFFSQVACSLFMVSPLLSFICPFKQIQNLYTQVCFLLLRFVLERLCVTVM
The note with it: protein: recombinant; tags: N-terminal GST; dsDNA, one strand shown. An outline of the steps: as §1

Another assay addresses T4, ETV2 (Homo sapiens, UniProt O00321 1-342).
T4 sequence: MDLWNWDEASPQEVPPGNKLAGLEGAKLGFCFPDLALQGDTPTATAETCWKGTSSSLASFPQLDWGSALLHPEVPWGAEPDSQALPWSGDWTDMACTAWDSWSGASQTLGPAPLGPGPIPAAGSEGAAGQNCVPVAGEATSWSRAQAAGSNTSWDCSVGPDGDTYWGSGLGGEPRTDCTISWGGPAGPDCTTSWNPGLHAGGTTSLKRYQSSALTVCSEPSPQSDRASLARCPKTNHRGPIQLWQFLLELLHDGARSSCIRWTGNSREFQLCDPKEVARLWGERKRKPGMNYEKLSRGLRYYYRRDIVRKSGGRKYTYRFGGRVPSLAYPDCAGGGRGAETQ
To be noted: protein: recombinant; tags: N-terminal GST; dsDNA, one strand shown. An outline of the steps: as §1

The target of the next assay is T5, ELF3 (Homo sapiens, UniProt P78545 1-371).
T5 sequence: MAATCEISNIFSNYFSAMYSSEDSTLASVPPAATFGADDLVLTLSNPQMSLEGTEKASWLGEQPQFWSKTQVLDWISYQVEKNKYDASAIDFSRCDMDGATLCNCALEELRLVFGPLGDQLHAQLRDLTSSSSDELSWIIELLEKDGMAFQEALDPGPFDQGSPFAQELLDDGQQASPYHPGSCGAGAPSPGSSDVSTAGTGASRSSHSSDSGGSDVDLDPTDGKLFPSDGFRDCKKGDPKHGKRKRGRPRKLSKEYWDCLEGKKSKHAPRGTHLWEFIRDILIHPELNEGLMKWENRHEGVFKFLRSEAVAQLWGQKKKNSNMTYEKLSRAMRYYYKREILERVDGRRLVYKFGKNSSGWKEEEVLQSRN
The note with it: protein: recombinant; tags: N-terminal GST; dsDNA, one strand shown. An outline of the steps:
as §1

The target of the next assay is CRX (Homo sapiens, UniProt O43186 1-299). To be noted: protein: recombinant; tags: N-terminal GST; dsDNA, one strand shown. An outline of the steps: as §1
The next assay addresses ETV1 (Homo sapiens, UniProt P50549 1-477). The note with it: protein: recombinant; tags: N-terminal GST; dsDNA, one strand shown. An outline of the steps:
as §1

The target of the next assay is T6, ERF (Homo sapiens, UniProt P50548 1-548).
T6 sequence: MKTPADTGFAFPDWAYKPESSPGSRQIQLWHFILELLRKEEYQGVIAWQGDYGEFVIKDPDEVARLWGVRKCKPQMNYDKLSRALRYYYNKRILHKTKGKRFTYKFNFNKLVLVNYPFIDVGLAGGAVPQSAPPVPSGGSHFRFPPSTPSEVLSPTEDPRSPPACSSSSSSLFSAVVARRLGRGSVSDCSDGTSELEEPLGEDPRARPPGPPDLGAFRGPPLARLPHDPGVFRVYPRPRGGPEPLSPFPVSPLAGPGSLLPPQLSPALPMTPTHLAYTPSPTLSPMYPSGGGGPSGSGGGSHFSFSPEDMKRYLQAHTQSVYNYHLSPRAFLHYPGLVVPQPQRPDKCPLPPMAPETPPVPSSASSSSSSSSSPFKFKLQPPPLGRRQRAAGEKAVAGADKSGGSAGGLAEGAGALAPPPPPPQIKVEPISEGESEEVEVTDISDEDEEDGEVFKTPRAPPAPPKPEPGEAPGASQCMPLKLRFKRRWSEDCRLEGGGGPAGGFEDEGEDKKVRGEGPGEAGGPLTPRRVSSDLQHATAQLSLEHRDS
The note with it: protein: recombinant; tags: N-terminal GST; dsDNA, one strand shown. An outline of the steps: as §1

The next assay addresses T7, ETV3L (Homo sapiens, UniProt Q6ZN32 1-361).
T7 sequence: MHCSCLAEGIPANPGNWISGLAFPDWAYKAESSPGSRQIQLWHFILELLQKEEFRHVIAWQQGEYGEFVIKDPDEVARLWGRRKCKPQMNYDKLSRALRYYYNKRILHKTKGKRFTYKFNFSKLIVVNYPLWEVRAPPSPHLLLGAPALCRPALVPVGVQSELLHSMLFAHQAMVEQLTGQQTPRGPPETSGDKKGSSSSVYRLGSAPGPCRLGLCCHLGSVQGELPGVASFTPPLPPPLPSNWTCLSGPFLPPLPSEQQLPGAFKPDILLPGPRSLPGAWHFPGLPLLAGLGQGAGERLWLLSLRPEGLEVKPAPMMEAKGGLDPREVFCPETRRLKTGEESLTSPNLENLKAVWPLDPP
The note with it: protein: recombinant; tags: N-terminal GST; dsDNA, one strand shown. An outline of the steps:
as §1

The target of the next assay is T8, ETS2 (Homo sapiens, UniProt P15036 1-469).
T8 sequence: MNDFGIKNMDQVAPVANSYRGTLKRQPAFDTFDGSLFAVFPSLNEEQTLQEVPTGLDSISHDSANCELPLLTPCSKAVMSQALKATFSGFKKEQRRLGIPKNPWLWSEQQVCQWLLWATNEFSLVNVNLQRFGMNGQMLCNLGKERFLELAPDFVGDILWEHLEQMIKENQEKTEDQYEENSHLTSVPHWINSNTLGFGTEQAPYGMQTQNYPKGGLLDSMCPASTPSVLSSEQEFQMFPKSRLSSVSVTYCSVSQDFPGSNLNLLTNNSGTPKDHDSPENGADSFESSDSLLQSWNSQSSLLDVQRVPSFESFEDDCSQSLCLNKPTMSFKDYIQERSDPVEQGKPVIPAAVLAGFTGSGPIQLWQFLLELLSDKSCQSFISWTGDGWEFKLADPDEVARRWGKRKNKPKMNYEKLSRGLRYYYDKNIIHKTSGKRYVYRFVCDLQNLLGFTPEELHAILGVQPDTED
The note with it: protein: recombinant; tags: N-terminal GST; dsDNA, one strand shown. An outline of the steps: as §1

A further assay concerns the target T9, SPDEF (Homo sapiens, UniProt O95238 1-335).
T9 sequence: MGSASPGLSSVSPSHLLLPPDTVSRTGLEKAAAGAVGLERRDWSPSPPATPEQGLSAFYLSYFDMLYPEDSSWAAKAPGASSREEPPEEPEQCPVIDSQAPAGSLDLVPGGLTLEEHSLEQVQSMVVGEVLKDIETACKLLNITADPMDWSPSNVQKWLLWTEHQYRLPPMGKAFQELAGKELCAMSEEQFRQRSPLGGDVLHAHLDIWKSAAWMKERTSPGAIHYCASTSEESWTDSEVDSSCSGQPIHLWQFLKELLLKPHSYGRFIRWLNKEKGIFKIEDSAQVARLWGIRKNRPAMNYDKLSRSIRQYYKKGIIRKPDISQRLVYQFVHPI
The note with it: protein: recombinant; tags: N-terminal GST; dsDNA, one strand shown. An outline of the steps: as §1

The target of a further assay is T10, ETV7 (Homo sapiens, UniProt Q9Y603 1-341).
T10 sequence: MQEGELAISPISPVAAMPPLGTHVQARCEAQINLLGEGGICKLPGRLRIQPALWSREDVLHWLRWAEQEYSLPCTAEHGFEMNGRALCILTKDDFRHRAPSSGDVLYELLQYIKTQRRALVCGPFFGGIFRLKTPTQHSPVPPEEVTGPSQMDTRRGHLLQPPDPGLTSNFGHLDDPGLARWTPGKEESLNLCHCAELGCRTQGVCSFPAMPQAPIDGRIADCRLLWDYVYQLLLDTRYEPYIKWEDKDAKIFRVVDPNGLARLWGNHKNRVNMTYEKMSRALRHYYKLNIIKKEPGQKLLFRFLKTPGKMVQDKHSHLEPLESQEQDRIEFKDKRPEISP
To be noted: protein: recombinant; tags: N-terminal GST; dsDNA, one strand shown. An outline of the steps: as §1

The target of the next assay is T11, ELF5 (Homo sapiens, UniProt Q9UKW6-2 1-255).
T11 sequence: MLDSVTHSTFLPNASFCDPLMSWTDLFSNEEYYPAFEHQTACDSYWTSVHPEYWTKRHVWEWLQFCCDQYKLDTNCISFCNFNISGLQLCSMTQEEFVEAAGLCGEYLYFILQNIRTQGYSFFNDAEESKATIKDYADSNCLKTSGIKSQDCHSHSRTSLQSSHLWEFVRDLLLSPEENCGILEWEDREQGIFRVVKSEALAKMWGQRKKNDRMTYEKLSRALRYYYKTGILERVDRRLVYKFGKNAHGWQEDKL
The note with it: protein: recombinant; tags: N-terminal GST; dsDNA, one strand shown. An outline of the steps:
as §1

Another assay has as its target T12, ETV3 (Homo sapiens, UniProt P41162-2 1-143).
T12 sequence: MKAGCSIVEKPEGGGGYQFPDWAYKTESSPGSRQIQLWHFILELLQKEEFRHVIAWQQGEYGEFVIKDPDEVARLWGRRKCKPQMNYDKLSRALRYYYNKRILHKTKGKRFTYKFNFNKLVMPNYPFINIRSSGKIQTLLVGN
The note with it: protein: recombinant; tags: N-terminal GST; dsDNA, one strand shown. An outline of the steps: as §1

The next assay deals with ETV6 (Homo sapiens, UniProt P41212 1-452). The note with it: protein: recombinant; tags: N-terminal GST; dsDNA, one strand shown. An outline of the steps: as §1
Chain of ETV6 (P41212 whole entry): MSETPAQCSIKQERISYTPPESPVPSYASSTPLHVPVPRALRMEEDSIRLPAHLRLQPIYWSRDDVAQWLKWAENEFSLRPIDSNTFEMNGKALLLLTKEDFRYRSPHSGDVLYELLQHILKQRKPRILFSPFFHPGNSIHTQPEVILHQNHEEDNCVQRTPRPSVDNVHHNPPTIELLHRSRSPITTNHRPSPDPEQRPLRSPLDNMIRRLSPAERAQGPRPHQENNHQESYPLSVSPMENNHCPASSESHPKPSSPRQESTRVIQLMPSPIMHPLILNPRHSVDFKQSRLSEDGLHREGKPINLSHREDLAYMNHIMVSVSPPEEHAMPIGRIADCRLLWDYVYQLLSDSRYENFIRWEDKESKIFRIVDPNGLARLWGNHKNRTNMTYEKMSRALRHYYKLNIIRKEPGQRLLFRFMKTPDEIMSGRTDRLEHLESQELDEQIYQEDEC

Chain of ELF4 (Q99607 whole entry): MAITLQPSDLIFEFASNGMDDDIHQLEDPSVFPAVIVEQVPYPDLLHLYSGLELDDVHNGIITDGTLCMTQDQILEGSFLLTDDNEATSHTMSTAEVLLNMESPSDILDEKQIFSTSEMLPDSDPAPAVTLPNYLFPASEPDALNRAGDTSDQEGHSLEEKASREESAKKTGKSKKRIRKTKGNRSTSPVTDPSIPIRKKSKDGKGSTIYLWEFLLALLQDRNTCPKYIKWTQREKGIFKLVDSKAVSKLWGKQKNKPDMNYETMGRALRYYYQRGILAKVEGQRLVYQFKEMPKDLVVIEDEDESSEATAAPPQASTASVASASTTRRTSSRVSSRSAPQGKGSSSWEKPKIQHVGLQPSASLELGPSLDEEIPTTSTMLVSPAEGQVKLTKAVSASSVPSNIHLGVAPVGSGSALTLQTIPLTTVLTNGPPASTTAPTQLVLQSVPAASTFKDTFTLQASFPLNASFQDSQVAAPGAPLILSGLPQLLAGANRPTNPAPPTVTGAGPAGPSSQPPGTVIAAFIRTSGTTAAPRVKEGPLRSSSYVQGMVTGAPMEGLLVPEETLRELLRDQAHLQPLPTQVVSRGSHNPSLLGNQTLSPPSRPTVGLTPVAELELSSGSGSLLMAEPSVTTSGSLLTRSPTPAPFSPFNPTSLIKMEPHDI
Chain of HSF1 (Q00613 whole entry): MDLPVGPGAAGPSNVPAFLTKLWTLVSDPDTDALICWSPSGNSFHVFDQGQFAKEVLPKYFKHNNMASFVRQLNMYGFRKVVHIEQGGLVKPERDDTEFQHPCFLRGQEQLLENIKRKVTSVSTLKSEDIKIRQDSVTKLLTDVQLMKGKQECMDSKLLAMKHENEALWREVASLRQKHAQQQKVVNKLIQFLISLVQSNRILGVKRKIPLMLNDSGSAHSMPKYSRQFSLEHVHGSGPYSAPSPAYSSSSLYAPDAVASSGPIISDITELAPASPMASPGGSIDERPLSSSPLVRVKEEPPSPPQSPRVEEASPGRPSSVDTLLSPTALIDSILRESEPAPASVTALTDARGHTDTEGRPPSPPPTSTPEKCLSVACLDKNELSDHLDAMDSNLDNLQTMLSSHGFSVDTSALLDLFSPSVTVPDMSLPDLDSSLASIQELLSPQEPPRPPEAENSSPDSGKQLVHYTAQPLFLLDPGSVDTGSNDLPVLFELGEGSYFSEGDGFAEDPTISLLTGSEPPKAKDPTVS
Chain of ETV1 (P50549 whole entry): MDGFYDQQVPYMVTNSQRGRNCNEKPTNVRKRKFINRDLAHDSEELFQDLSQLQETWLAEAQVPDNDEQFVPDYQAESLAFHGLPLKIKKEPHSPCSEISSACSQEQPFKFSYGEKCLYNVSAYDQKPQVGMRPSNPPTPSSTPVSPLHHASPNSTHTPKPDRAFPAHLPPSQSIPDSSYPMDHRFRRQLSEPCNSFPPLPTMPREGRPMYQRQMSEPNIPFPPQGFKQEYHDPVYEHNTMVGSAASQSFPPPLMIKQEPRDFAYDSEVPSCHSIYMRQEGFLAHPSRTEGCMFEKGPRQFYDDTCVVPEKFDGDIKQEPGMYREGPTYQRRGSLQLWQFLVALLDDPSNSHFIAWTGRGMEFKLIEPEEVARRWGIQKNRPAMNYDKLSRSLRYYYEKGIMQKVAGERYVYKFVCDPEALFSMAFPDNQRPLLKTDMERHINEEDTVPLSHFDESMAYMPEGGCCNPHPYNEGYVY
Chain of ETV5 (P41161 whole entry): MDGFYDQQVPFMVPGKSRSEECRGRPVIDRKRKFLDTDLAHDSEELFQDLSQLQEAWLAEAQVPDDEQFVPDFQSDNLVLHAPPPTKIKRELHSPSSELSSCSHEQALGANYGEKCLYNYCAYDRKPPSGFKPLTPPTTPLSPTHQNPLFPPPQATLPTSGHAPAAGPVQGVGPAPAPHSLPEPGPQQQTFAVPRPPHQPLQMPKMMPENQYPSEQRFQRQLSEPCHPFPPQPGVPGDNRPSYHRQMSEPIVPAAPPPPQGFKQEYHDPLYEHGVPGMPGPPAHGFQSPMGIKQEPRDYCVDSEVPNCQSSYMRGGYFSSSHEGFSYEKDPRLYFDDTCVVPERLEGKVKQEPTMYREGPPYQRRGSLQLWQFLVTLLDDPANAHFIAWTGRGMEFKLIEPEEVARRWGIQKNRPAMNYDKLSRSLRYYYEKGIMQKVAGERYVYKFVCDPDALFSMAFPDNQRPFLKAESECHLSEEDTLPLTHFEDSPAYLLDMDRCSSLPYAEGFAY
Chain of CRX (O43186 whole entry): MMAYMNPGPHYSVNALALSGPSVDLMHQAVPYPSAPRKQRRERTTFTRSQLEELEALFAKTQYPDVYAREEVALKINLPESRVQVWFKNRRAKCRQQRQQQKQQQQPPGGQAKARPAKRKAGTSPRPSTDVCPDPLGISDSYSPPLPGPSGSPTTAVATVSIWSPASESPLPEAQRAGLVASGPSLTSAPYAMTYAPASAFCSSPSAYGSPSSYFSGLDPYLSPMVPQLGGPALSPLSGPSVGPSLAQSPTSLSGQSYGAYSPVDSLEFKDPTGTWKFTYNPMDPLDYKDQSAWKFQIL

With TCTGGC, the binding signal in the assay with FEV was 1.16 fold enrichment (6-mer frequency, TF over GST control); with ETV5 it was 1.11 fold enrichment (6-mer frequency, TF over GST control); in the assay with HSF1, 1.89 fold enrichment (6-mer frequency, TF over GST control); with SPIC, 1.38 fold enrichment (6-mer frequency, TF over GST control); in the assay with ELF4 it was 1.4 fold enrichment (6-mer frequency, TF over GST control); in the assay with ELK4 it was 1.44 fold enrichment (6-mer frequency, TF over GST control). The binding signal with ETV2 is 1.28 fold enrichment (6-mer frequency, TF over GST control); with ELF3, 1.03 fold enrichment (6-mer frequency, TF over GST control); with CRX, 1.31 fold enrichment (6-mer frequency, TF over GST control); in the assay with ETV1, 1.24 fold enrichment (6-mer frequency, TF over GST control); with ERF, 1.31 fold enrichment (6-mer frequency, TF over GST control); in the assay with ETV3L it was 1.11 fold enrichment (6-mer frequency, TF over GST control). Moreover, the binding signal with ETS2 is 1.21 fold enrichment (6-mer frequency, TF over GST control); in the assay with SPDEF, 1.15 fold enrichment (6-mer frequency, TF over GST control); in the assay with ETV7 it was 1.24 fold enrichment (6-mer frequency, TF over GST control); with ELF5 it was 1.08 fold enrichment (6-mer frequency, TF over GST control); in the assay with ETV3 it was 1.06 fold enrichment (6-mer frequency, TF over GST control); with ETV6, 1.19 fold enrichment (6-mer frequency, TF over GST control).
